In PubChem BioAssay (EPA / NIEHS):
The source made the active and inactive calls. Rule for the calls: active = hit-call score of the fitted dose curve at least 0.9, where 1 is the maximum; inactive = score below 0.9.

Assays:
[1] = ATG_E_Box_CIS: Attagene CIS-FACTORIAL HepG2 Assay for human Enhancer Box (E-box) (AID 2282936); conditions: HepG2 E-box cis-reporter transcription, actives raise or lower the signal
Procedure, shortened: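 First, HepG2 cells receive multiple cis-regulated reporter constructs by transient transfection. Next, chemicals are applied for 24 h. Finally, reporter mRNA is quantified via RT-PCR and capillary electrophoresis, with DMSO as baseline.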

[2] = ATG_M_61_CIS: Attagene CIS-FACTORIAL HepG2 Assay for M61 Transcription Factor (Internal Marker) (AID 2282937); conditions: HepG2 Attagene CIS-FACTORIAL M61 internal marker reporter; actives raise or lower the signal
Procedure, shortened: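 Fluorescence from labelled cDNA fragments, separated by capillary electrophoresis, quantifies reporter induction. HepG2 cells bearing transiently transfected cis-promoter MRTUs were incubated with test chemical for 24 h; DMSO defined baseline for gain/loss fitting.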

[3] = ATG_EGR_CIS: Attagene CIS-FACTORIAL HepG2 Assay for human Early Growth Response 1 (EGR1) (AID 2282938); conditions: HepG2 Attagene CIS-FACTORIAL EGR reporter mRNA; actives raise or lower the signal
Procedure, shortened: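 Cell-based multiplex transcription assay: HepG2 carrying transfected cis-element reporter units, 24 h chemical treatment. Fluorescence from capillary electrophoresis of RT-PCR products gives mRNA levels; fitting is bidirectional relative to DMSO.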

[4] = ATG_M_19_CIS: Attagene CIS-FACTORIAL HepG2 Assay for M19 Transcription Factor (Internal Marker) (AID 2282939); conditions: HepG2 Attagene CIS-FACTORIAL M19 internal marker reporter; actives raise or lower the signal
Procedure, shortened: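 Chemical-treated HepG2 (24 h) with MRTU constructs; reporter transcripts detected by fluorescent RT-PCR fragment analysis on capillary electrophoresis. Internal background marker, DMSO as baseline.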

[5] = ATG_ERE_CIS: Attagene CIS-FACTORIAL HepG2 Assay for Estrogen Response Element (ERE) (AID 2282940); conditions: HepG2 ERE cis-reporter, Attagene RNA transcript; actives raise or lower the signal
Procedure, shortened: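 Human liver cells (HepG2) bearing transiently transfected, promoter-regulated reporter units were exposed 24 h. Reporter mRNA induction was detected by capillary electrophoresis of labelled RT-PCR products and fitted bidirectionally to DMSO.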

[6] = ATG_Ets_CIS: Attagene CIS-FACTORIAL HepG2 Assay for human Erythroblast Transformation Specific (ETS) (AID 2282941); conditions: HepG2 ETS cis-reporter transcription, actives raise or lower the signal
Procedure, shortened: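 After transient cis-reporter transfection, HepG2 cells receive test chemical for 24 h. Reporter mRNA levels, measured by RT-PCR and capillary electrophoresis fluorescence, are analysed bidirectionally relative to the DMSO baseline.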

[7] = target: Hepatocyte nuclear factor 3-beta (Homo sapiens) (UniProt Q9Y261); assay: ATG_FoxA2_CIS: Attagene CIS-FACTORIAL HepG2 Assay for human Forkhead box A2 (FOXA2) (AID 2282942); conditions: HepG2 cis-reporter transcription factor activity, 24 h; actives raise or lower the signal
Sequence of Hepatocyte nuclear factor 3-beta (Homo sapiens) (Q9Y261 whole entry, looked up): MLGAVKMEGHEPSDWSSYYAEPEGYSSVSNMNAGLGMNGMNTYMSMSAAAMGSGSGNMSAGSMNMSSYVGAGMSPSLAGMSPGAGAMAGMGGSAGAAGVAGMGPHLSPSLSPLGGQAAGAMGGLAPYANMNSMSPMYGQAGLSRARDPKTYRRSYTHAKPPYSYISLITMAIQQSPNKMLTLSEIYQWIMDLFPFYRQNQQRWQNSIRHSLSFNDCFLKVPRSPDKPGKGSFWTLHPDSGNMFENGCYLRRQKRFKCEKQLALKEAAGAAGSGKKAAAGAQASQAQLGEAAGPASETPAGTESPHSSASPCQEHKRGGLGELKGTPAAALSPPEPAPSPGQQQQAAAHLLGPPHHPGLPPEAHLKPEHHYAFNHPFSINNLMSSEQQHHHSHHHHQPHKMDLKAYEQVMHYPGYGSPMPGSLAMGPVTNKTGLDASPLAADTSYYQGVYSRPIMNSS
Procedure, shortened: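 In transiently transfected human HepG2 cells, promoter-driven reporter mRNA levels after 24 h chemical exposure are determined via RT-PCR with capillary electrophoresis. DMSO serves as baseline for bidirectional fitting.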

[8] = ATG_FoxO_CIS: Attagene CIS-FACTORIAL HepG2 Assay for human Forkhead box O (FoxO) (AID 2282943); conditions: HepG2 Attagene cis-reporter, FoxO element, mRNA; actives raise or lower the signal
Procedure, shortened: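 HepG2 cells transiently transfected with cis-element-driven reporter units report endogenous FoxO activity. After 24 h chemical exposure, reporter mRNA quantified by RT-PCR, fluorescent labeling, HpaI digestion and capillary electrophoresis; bidirectional fit versus DMSO.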

[9] = ATG_GATA_CIS: Attagene CIS-FACTORIAL HepG2 Assay for human GATA Binding Protein (AID 2282944); conditions: HepG2 GATA cis-element reporter, Attagene multiplex mRNA; actives raise or lower the signal
Procedure, shortened: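 Transfected cis-reporter HepG2 cells were treated with chemicals for 24 hours. Total RNA was then converted to cDNA, amplified with reporter-specific primers and analysed by fluorescent capillary electrophoresis, using DMSO-treated wells as baseline.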

[10] = ATG_GLI_CIS: Attagene CIS-FACTORIAL HepG2 Assay for human Zinc Finger Protein GLI1 (AID 2282945); conditions: HepG2, Attagene cis-factorial reporter mRNA, GLI element; actives raise or lower the signal
Procedure, shortened: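 Transiently transfected HepG2 cells report endogenous transcription factor activity via cis-element-driven reporter units. After 24 h compound exposure, reporter mRNA was measured by RT-PCR with capillary electrophoresis; bidirectional fitting against DMSO baseline.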

[11] = target: Bile acid receptor (Homo sapiens) (UniProt Q96RI1); assay: ATG_IR1_CIS: Attagene CIS-FACTORIAL HepG2 Assay for human Nuclear Receptor Subfamily 1 Group H Member 4 (NR1H4), IR1 submotif (AID 2282946); conditions: IR1 reporter transcription, actives raise or lower the signal
Sequence of Bile acid receptor (Homo sapiens) (Q96RI1 whole entry, looked up): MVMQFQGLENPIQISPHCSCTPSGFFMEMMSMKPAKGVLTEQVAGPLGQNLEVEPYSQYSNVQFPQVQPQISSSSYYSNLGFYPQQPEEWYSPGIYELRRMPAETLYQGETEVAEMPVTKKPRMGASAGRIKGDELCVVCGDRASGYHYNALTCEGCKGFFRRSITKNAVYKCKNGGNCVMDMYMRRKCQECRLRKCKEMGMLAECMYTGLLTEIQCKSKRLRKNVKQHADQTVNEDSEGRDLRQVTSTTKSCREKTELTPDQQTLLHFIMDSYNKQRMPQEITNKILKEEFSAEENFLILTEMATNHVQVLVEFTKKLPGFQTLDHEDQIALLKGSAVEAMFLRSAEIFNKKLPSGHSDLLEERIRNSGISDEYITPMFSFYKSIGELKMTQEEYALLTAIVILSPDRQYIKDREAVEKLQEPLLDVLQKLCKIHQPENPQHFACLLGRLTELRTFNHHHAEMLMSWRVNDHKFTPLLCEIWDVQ
Procedure, shortened: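 HepG2 cells transiently transfected with multiple cis-promoter-driven reporter units to measure endogenous transcription factor activity; 24 h exposure. Reporter mRNA read by RT-PCR, FAM labelling, HpaI digestion and capillary electrophoresis. Bidirectional fit versus DMSO.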

[12] = ATG_ISRE_CIS: Attagene CIS-FACTORIAL HepG2 Assay for human Interferon Regulatory Factor 1 (IRF1) binding to an Interferon-Stimulated Response Element (ISRE) (AID 2282948); conditions: HepG2 ISRE cis-reporter (Attagene), mRNA transcription readout; actives raise or lower the signal
Procedure, shortened: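 Quantitation relies on labelled RT-PCR fragments separated by capillary electrophoresis. Human HepG2 cells bearing cis-promoter reporter constructs were treated 24 h; DMSO served as baseline for bidirectional fitting.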

[13] = ATG_M_32_CIS: Attagene CIS-FACTORIAL HepG2 Assay for M32 Transcription Factor (Internal Marker) (AID 2282949); conditions: HepG2 Attagene cis-factorial M32 reporter, mRNA; actives raise or lower the signal;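 note: background control marker of the multiplexed CIS panel rather than a real target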
Procedure, shortened: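 Following 24 h chemical exposure of HepG2 cells transiently expressing cis-promoter reporter constructs, reporter transcript levels were determined by RT-PCR with fluorescent labelling and capillary electrophoresis, then fitted bidirectionally against DMSO.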

[14] = ATG_M_06_CIS: Attagene CIS-FACTORIAL HepG2 Assay for M06 Transcription Factor (Internal Marker) (AID 2282950); conditions: HepG2 Attagene CIS-FACTORIAL M06 internal marker reporter; actives raise or lower the signal
Procedure, shortened: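 Cells (HepG2, transiently carrying cis-driven reporter units) receive chemical for 24 h before RNA isolation. Reporter cDNA is PCR-amplified, FAM-labelled by primer extension, HpaI-digested and sized on a capillary analyser.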

[15] = target: Hepatocyte nuclear factor 6 (Homo sapiens) (UniProt Q9UBC0); assay: ATG_HNF6_CIS: Attagene CIS-FACTORIAL HepG2 Assay for human Hepatocyte Nuclear Factor 6 (HNF6) (AID 2282952); conditions: HepG2 Attagene cis-factorial HNF6 reporter transcription; actives raise or lower the signal
Sequence of Hepatocyte nuclear factor 6 (Homo sapiens) (Q9UBC0 whole entry, looked up): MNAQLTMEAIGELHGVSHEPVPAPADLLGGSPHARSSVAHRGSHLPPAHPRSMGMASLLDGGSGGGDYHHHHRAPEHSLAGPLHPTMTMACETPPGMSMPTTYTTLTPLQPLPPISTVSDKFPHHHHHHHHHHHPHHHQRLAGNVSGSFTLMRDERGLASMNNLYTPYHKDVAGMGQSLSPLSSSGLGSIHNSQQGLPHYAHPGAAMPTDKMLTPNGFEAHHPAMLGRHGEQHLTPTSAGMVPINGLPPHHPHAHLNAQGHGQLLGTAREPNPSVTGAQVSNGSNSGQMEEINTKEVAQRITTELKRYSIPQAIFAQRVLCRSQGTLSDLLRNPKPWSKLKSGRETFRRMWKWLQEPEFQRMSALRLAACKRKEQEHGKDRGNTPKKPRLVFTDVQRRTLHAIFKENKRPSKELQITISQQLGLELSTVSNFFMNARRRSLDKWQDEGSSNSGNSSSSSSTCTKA
Procedure, shortened: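 Cells are HepG2 carrying transiently transfected cis-promoter reporter units. Treatment lasts 24 h, after which reporter transcripts are reverse-transcribed, amplified, FAM-labelled and sized by capillary electrophoresis. DMSO serves as baseline.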

[16] = target: Heat shock factor protein 1 (Homo sapiens) (UniProt Q00613); assay: ATG_HSE_CIS: Attagene CIS-FACTORIAL HepG2 Assay for human Heat Shock Transcription Factor 1 (HSE) (AID 2282953); conditions: HepG2 HSE cis-reporter, Attagene RNA transcription; actives raise or lower the signal
Sequence of Heat shock factor protein 1 (Homo sapiens) (Q00613 whole entry, looked up): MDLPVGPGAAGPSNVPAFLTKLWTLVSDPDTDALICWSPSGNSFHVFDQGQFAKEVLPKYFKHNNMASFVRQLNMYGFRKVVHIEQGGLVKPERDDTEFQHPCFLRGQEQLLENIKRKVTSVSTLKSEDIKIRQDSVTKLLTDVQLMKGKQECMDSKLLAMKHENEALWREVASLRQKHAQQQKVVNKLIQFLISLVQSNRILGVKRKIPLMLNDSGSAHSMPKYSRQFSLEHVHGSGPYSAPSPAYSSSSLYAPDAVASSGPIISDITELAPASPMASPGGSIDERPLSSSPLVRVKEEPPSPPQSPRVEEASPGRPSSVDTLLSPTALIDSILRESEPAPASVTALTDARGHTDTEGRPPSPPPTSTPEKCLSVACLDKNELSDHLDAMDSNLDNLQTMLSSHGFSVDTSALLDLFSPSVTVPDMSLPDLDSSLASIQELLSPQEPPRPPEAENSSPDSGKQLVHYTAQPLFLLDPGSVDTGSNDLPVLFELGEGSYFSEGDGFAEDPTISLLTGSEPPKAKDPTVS
Procedure, shortened: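 Liver-derived HepG2 cells carry transiently introduced multiple reporter units governed by cis promoters. Reporter RNA measured 24 h post-dose through reverse transcription, PCR amplification, fluorescent labelling and capillary electrophoresis, normalised to DMSO.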

[17] = ATG_MRE_CIS: Attagene CIS-FACTORIAL HepG2 Assay for human Metal Responsive Element (MRE) (AID 2282954); conditions: HepG2 MRE cis-reporter transcription, Attagene multiplex; actives raise or lower the signal
Procedure, shortened: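 Fluorescent reporter fragments separated by capillary electrophoresis give mRNA induction for the MRE unit after 24 h treatment of transfected HepG2 cells. Endogenous transcription-factor activity is read; DMSO serves as negative control and baseline.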

[18] = ATG_PBREM_CIS: Attagene CIS-FACTORIAL HepG2 Assay for human Phenobarbital-responsive Enhancer Module (PBREM) (AID 2282955); conditions: HepG2 PBREM cis-reporter, Attagene multiplexed transcription; actives raise or lower the signal
Procedure, shortened: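 After a 24 h incubation with test chemical, transfected HepG2 cells yield total RNA; reporter-specific RT-PCR products are fluorescently labelled, HpaI-digested and resolved by capillary electrophoresis against ROX size standards.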

[19] = ATG_GRE_CIS: Attagene CIS-FACTORIAL HepG2 Assay for human Glucocorticoid Response Elements (GRE) (AID 2282947); conditions: HepG2 GRE cis-reporter, Attagene multiplex mRNA; actives raise or lower the signal
Procedure, shortened: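 Endogenous transcription factor activity is read through cis-element reporter constructs transiently transfected into HepG2 cells. After 24 h treatment, labelled RT-PCR products are resolved by capillary electrophoresis; DMSO sets baseline for bidirectional curve fitting.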

[20] = target: Hypoxia-inducible factor 1-alpha (Homo sapiens) (UniProt Q16665); assay: ATG_HIF1a_CIS: Attagene CIS-FACTORIAL HepG2 Assay for human Hypoxia Inducible Factor 1 (HIF1A) (AID 2282951); conditions: HepG2 Attagene cis-factorial HIF1a reporter transcription; actives raise or lower the signal
Sequence of Hypoxia-inducible factor 1-alpha (Homo sapiens) (Q16665 whole entry, looked up): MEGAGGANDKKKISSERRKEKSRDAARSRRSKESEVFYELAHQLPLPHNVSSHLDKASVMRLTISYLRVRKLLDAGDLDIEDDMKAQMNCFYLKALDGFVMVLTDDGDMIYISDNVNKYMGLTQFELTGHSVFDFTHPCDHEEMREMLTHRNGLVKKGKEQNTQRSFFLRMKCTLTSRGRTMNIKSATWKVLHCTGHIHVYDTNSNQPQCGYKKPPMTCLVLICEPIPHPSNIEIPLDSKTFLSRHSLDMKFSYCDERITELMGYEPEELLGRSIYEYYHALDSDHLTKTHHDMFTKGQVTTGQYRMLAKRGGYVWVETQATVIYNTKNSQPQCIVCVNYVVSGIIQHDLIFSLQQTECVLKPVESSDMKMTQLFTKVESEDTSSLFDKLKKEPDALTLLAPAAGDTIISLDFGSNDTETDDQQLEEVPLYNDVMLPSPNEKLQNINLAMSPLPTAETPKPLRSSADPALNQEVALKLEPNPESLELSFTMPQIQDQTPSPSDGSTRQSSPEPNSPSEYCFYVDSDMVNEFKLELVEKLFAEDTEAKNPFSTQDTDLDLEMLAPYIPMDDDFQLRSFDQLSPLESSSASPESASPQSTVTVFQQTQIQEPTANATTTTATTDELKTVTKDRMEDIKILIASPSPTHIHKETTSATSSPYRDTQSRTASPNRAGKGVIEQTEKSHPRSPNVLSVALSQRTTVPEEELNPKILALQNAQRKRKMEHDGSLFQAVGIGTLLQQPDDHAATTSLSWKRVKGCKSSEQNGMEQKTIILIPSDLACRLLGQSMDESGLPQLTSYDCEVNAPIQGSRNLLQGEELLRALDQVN
Procedure, shortened: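 In this multiplexed cell assay, HepG2 cells bearing transfected cis reporters are dosed for 24 h and reporter mRNA is read by RT-PCR plus capillary electrophoresis; signal increases and decreases are both scored against DMSO.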

Measured: AC50

CCCCCCCCCCCCCCCCOS(=O)(=O)O
active: [1] 25.8 µM | [12] 22.8 µM | [17] 25.4 µM
not listed: [19] | [20]
inactive: all other assays above

C[C@]12C=CC(=O)C=C1CC[C@H]1[C@@H]3C[C@@H](O)[C@](O)(C(=O)CO)[C@@]3(C)C[C@H](O)[C@@]12F
active: [5] 17.8 µM | [19] 0.14 µM
not listed: [11] | [18] | [20]
inactive: all other assays above

O=C1CN(N=Cc2ccc([N+](=O)[O-])o2)C(=O)N1
active: [5] 27.6 µM | [20] 27.3 µM
not listed: [11] | [15]
inactive: all other assays above

CCCCCCCCCC
active: [9] 0.033 µM
not listed: [18] | [19] | [20]
inactive: all other assays above

O=C(O)[C@H](O)[C@@H](O)C(=O)O
not listed: [16] | [20]
inactive: all other assays above

CC(C)C(=O)Nc1ccc([N+](=O)[O-])c(C(F)(F)F)c1
active: [16] 167 µM | [17] 100 µM
not listed: [19] | [20]
inactive: all other assays above

CCCCCCCCN(C)C
not listed: [11] | [16] | [18]
inactive: all other assays above

CNC(C)=O
not listed: [11] | [20]
inactive: all other assays above

c1ccc(C(O[C@@H]2CCCN(CCc3ccc4c(c3)OCO4)C2)c2ccccc2)cc1
active: [3] 33 µM | [5] 13.8 µM | [20] 47.1 µM | [16] 55 µM | [17] 33 µM
not listed: [11] | [18]
inactive: all other assays above

CC(C)c1nnc2ccc(-c3ocnc3-c3cc(F)ccc3F)cn12
active: [17] 100 µM | [18] 83.4 µM
not listed: [11] | [15]
inactive: all other assays above

COCc1nnc(-c2ccc[n+]([O-])c2)n1-c1c(Cl)c(Cl)cc2[nH]c(=O)c(=O)[nH]c12
not listed: [16] | [18] | [19] | [20]
inactive: all other assays above

O=C(O)c1cccc(C[C@@H]2COc3ccc(OCc4nc5cc(F)ccc5s4)cc3[C@@H]2O)c1
active: [1] 66.9 µM | [12] 163 µM | [17] 154 µM
not listed: [11] | [16]
inactive: all other assays above

CCCCC(CC)C(=O)OCCOCCOCCOC(=O)C(CC)CCCC (centres undefined)
not listed: [11] | [16]
inactive: all other assays above

CCCCCCCC/C=C\CCCCCCCC(=O)OC[C@@H](O)[C@H]1OC[C@H](O)[C@H]1O
not listed: [11] | [18] | [20]
inactive: all other assays above

C[Si](C)(C)C(F)(F)C(F)(F)C(F)(F)F
not listed: [16] | [20]
inactive: all other assays above
